Compound activity from PubChem BioAssay.
This excerpt belongs to a sample that is enriched for hits.
Six1-Eya2 inh – inhibitors of human Six1/Eya2 interaction; AlphaScreen GST-Six1/His-Eya2 binding, biochemical; stronger effect = lower value; activity change, % (test concentration not listed); 360,000 tested, 0.56% active
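Homogeneous AlphaScreen proximity assay pairing GST-Six1 with His-tagged Eya2 (added as 5X mix: 250 nM and 500 nM) in 50 mM Tris pH 8.0, 300 mM NaCl, 1 mM TCEP. Glutathione donor and nickel acceptor beads; 1 h, 37 °C, dark.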
L3MBTL1 inh – inhibitors of human L3MBTL1. Q9Y468. AlphaScreen L3MBTL1–H3K9me1 peptide binding. Potency, µM (top dose mostly 57.1 µM), for inactives: at the highest dose activity, negative = inhibition, actives largely listed as inhibitors. 230,000 tested, 0.66% active. AID 485360; active = well fitted inhibition curve with a large enough effect; inconclusive = small, poorly fitted or top-dose-only effect; inactive = no such curve, though single readings can be large or run the other way; also: potency is read from the fitted curve at half-maximal effect; nearly all actives have a fitted effect of over 60% in size
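Displacement of a biotinylated histone H3(1-15) peptide monomethylated at Lys9 (75 nM) from L3MBTL1 (50 nM) was measured by AlphaScreen after a 30 min room-temperature compound incubation; cefsulodin titration served as intraplate control.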
CtBP-E1A inh – CtBP/E1A binding inhibition; AlphaScreen GST-E1A/His-CtBP binding, 1536-well; stronger effect = lower value; activity change, % (test concentration not listed); 340,000 tested, 0.49% active
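GST-E1A and His-tagged CtBP (125 nM each as 5X stock) were preincubated with pin-transferred compound for 2 h at 37 °C in the dark, then glutathione donor and nickel acceptor beads were added for 1 h before AlphaScreen reading.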
KDM4E inh – inhibitors of human JMJD2E histone demethylase; JMJD2E catalytic domain, FDH-coupled NADH fluorescence (FDH is formaldehyde dehydrogenase); Potency, µM (titrated, usually from 57.1 µM), for inactives: at the highest dose activity change, negative = inhibition, hits mostly inhibitors; B2RXH2; 230,000 tested, 1.6% active; active = well fitted inhibition curve with a large enough effect, not every such curve was filed as active; inconclusive = small, poorly fitted or top-dose-only effect, or another doubt; inactive = no such curve, though single readings can be large or run the other way;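 also: potency is read from the fitted curve at half-maximal effect; 0% = wells with enzyme and -100% = buffer wells without enzyme; nearly all actives have a fitted effect of over 50% in size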
Target sequence (B2RXH2 1-337 limits assumed): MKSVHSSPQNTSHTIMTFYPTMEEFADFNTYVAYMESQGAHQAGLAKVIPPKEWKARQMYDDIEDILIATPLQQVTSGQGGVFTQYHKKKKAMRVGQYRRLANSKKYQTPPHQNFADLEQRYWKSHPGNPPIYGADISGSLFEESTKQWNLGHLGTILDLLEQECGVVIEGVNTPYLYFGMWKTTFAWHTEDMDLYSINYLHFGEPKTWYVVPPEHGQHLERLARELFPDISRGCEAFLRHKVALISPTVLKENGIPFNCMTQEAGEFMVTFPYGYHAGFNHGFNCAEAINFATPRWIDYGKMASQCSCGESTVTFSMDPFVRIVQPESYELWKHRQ
An asterisk follows results filed as active; ? = inconclusive; . = no result given; ! = not active in a repeat. Rule as the data show it, unless noted: active = activity change below about -65%; inconclusive = mostly about -30% to -63%; inactive = weaker than that. Unless noted, % is scaled to controls: 0 for no effect and ±100 for the full control effect.

SMILES	Six1-Eya2 inh	L3MBTL1 inh	CtBP-E1A inh	KDM4E inh
O=C(CCC(=O)Nc1ccc(F)cc1)N/N=C/c1ccc(O)cc1O	?	.	?	25.1µM*
N#CC(C#N)=Cc1ccc(NC(=O)c2ccc(Br)cc2)cc1	-7.4	.	-2.3	20µM*
COc1ccc(CCNCC(=O)Nc2ccc(C)c(S(=O)(=O)N(C)C)c2)cc1	-1.6	1.1%	-2.5	28.2µM*
O=C(CN1C(=O)C2CCCCC2C1=O)Nc1nc(-c2ccccn2)cs1 (stereo not drawn)	-84.4*	.	-84.4*	?
Oc1ccc(Cl)cc1CNc1ccc(Br)cn1	-3.0	13.5%	3.9	-21.5%
CN1c2ccccc2C(C)(C)C12C=Nc1c(ccc3ccccc13)O2 (stereo not drawn)	-1.9	?	15.9	25.1µM*
S=C(NNc1ccc2ccccc2c1)NC1CCCCC1	?	?	?	11.2µM*
Cn1nnc(NC(=S)NC(=O)c2ccc(-c3ccc(Br)cc3)o2)n1	-71.8*	-0.6%	-69.5*	-20.8%
c1ccc(CSc2ccc(-c3ccccn3)nn2)nc1	-92.9*	.	-94.2*	?
COc1ccc2nc(S(=O)Cc3ncc(C)c(OC)c3C)[nH]c2c1 (stereo not drawn)	-0.2	-12.8%	-6.3	25.1µM*
N#C/C(=N\Nc1ccc(Cl)cc1)C(=O)c1ccccc1	-17.3	.	-6.1	1.0%
COc1ccccc1NC(=O)CSc1n[nH]c(-c2ccccn2)n1	-95.1*	.	-89.6*	.
COC1=C(Nc2ccc(OC)cc2)C(=O)c2ccccc2C1=O	-75.3*	28.2µM*	12.3	3.98µM*
CCN1/C(=C/c2ccc3ccccc3[n+]2CC)C=Cc2ccccc21	-70.4*	.	?	3.5%
COc1ccc2nc(C)cc(SCC(=O)N/N=C/c3ccc(O)cc3O)c2c1	-73.8*	-5.2%	-69.8*	1.3%
O=c1oc2ccccc2cc1-c1csc(NN=C2CCCC2)n1	20.6	25.7%	22.0	?
Cc1ccc(-c2nn(-c3ccccc3)cc2C(=O)O)o1	.	2.82µM*	.	?
COC(=O)c1c(NC(=O)COC(=O)c2ccc(NC(=O)CC#N)cc2)sc2c1CCCCC2	-24.5	?	-5.0	5.01µM*
COc1cccc(/C=N/Nc2nnc(C)n2N)c1O	-73.3*	.	-87.5*	.
Cc1cccc(OCc2nnc(SCC(=O)Nc3ccc(N4CCOCC4)cc3)o2)c1	0.7	.	-2.6	.
CCNc1nc(NCC)nc(N/N=C/c2ccc([N+](=O)[O-])o2)n1	-83.5*	.	-85.4*	1.2%
COc1ccc(C(=O)Oc2cc(N)n(S(=O)(=O)c3ccc(C)cc3)n2)cc1	-14.5	.	-11.9	.
CCN(CC)c1ccc(/C=N/NC(=O)c2ccco2)c(O)c1	-65.2*	-27.4%	?	14.1µM*
C[C@@]1([C@@H](NC(=O)c2cccs2)c2ccc(-c3ccccc3)cc2)C[C@H]1C1CCCCC1	1.7	0.2%	-3.2	-6.9%
O=C(/C=C/c1ccccc1Cl)NC(=S)Nc1ccccc1C(=O)NC1CCCCC1	2.5	-2.1%	3.4	6.9%
SMILES	Six1-Eya2 inh	L3MBTL1 inh	CtBP-E1A inh	KDM4E inh
COC(=O)CN1C(=O)S/C(=C/c2ccc(N3CCCCC3)o2)C1=O	-0.5	-23.6%	22.7	?
COc1cc(O)c(C(CCN2CCN(c3ccccc3)CC2)c2ccc(N(C)C)cc2)c(OC)c1 (stereo not drawn)	-78.0*	.	-70.0*	-26.1%
COc1ccc2nc(C)cc(SCC(=O)N/N=C/c3ccccc3)c2c1	?	3.7%	-20.8	7.4%
Oc1ccc2ccccc2c1CNc1ccccc1	4.0	.	-2.0	.
COC(=O)c1ccc(C(NC(=O)OCc2ccccc2)/C(F)=C/[C@@H](C)C(=O)NCc2nc3ccccc3s2)cc1 (stereo partly drawn)	.	.	.	-12.9%
O=S(=O)(O)c1cccc2c(N=Nc3ccc(O)c4ncccc34)cccc12	32.0	.	-92.3*	.
COc1ccc(COC(=O)CCCN=C2NS(=O)(=O)c3ccccc32)cc1F	3.6	.	-10.2	.
NS(=O)(=O)c1cccc(NC(=O)COC(=O)CC2Sc3ccccc3NC2=O)c1 (stereo not drawn)	-0.9	-4.0%	-3.2	.
Nc1ncnc2c1ncn2[C@@H]1O[C@H](C(=O)Nc2cc(C(F)(F)F)cc(C(F)(F)F)c2)[C@@H](O)[C@H]1O	7.4	.	4.4	.
